Results reported in PubChem BioAssay (NCATS).
Inconclusive results are not listed. Activity calls are given as the source filed them. Calls follow the shape of the dose curve; as a rule, active = well fitted inhibition curve with a large enough effect; inconclusive = small, poorly fitted or top-dose-only effect; inactive = flat fitted curve, though single readings scatter.

What was measured:
Assay in all cases: qHTS profiling for inhibitors of Plasmodium falciparum proliferation (AID 504749); also: nearly all actives have a fitted effect of over 60% in size
Details in all cases: P. falciparum in erythrocytes, SYBR Green DNA, 72 h; series mostly up to 28.7 µM
CP260 = tested on: CP260
Outline: (§1)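 P. falciparum-infected erythrocytes (0.3% parasitemia, 2.5% hematocrit final) were exposed to compounds for 72 h at 37 C in 5% CO2, then lysed with SYBR Green buffer overnight at room temperature; parasite DNA fluorescence was normalized to artemisinin and DMSO controls.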

CP262 = tested on: CP262
Outline: as §1

CP265 = tested on: CP265
Outline: as §1

CP266 = tested on: CP266
Outline: as §1

CP268 = tested on: CP268
Outline: as §1

CP269 = tested on: CP269
Outline: as §1

CP286 = tested on: CP286
Outline: as §1

CP291 = tested on: CP291
Outline: as §1

CP297 = tested on: CP297
Outline: as §1

CP305 = tested on: CP305
Outline: as §1

CP315 = tested on: CP315
Outline: as §1

CP325 = tested on: CP325
Outline: as §1

CP329 = tested on: CP329
Outline: as §1

CP335 = tested on: CP335
Outline: as §1

DFO2036 = tested on: DFO2036
Outline: as §1

DIV14 = tested on: DIV14
Outline: as §1

DIV17 = tested on: DIV17
Outline: as §1

DIV30 = tested on: DIV30
Outline: as §1

Dd2 = tested on: Dd2
Outline: as §1

ECU = tested on: ECU
Outline: as §1

FAB9 = tested on: FAB9
Outline: as §1

GB4 = tested on: GB4
Outline: as §1

HB3 = tested on: HB3
Outline: as §1

ICS = tested on: ICS
Outline: as §1

JCK = tested on: JCK
Outline: as §1

N140 = tested on: N140
Outline: as §1

P93_24 = tested on: P93_24
Outline: as §1

P94_40 = tested on: P94_40
Outline: as §1

PAD = tested on: PAD
Outline: as §1

PC15 = tested on: PC15
Outline: as §1

PC26 = tested on: PC26
Outline: as §1

PC49 = tested on: PC49
Outline: as §1

SC27B = tested on: SC27B
Outline: as §1

TAB109 = tested on: TAB109
Outline: as §1

TAB113 = tested on: TAB113
Outline: as §1

TAB165 = tested on: TAB165
Outline: as §1

W2 = tested on: W2
Outline: as §1

Measured: Potency

O=C(O)[C@H]1C[C@@H](CP(=O)(O)O)CCN1
inactive: CP260 | CP262 | CP265 | CP266 | CP268 | CP269 | CP286 | CP291 | CP297 | CP305 | CP315 | CP325 | CP329 | CP335 | DFO2036 | DIV14 | DIV17 | DIV30 | Dd2 | ECU | FAB9 | GB4 | HB3 | ICS | JCK | N140 | P93_24 | P94_40 | PAD | PC15 | PC26 | PC49 | SC27B | TAB109 | TAB113 | TAB165 | W2
